Test results reported in PubChem BioAssay AID686979 (National Center for Advancing Translational Sciences (NCATS), 2013).
In all, about 420,000 compounds went through this assay and about 50,000 (12%) were called active. A call without a number means that no potency is given here. Roughly 26% stayed inconclusive and do not appear here. The call rests on the fitted dose curve; in most records, active means well fitted inhibition curve with a large enough effect; inconclusive means small, poorly fitted or top-dose-only effect; inactive means flat fitted curve, though single readings scatter. This excerpt belongs to a sample that is enriched for actives.

Assay: qHTS for Inhibitors of human tyrosyl-DNA phosphodiesterase 1 (TDP1): qHTS in cells in presence of CPT; further: nearly all actives have a fitted effect of over 55% in size
Details: chicken DT40 Tdp1-/-;hTDP1 cells + 20 nM CPT, ATP luminescence, 48 h; series mostly up to 46.2 µM
Outline: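 Chicken DT40 Tdp1-/- cells complemented with human TDP1, 400 cells/well, exposed to compounds plus 20 nM camptothecin for at least 48 h at 37 C; viability read as ATP content by CellTiter-Glo luminescence.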
Potency means the concentration at half of the fitted maximal effect.

Row | Structure (SMILES) | Potency
1 | O=Nc1c(O)cc(O)c2ccccc12 | inactive
2 | CC(C)c1cc(C(=O)N/N=C/c2ccoc2)c(O)c(C(C)C)c1 | inactive
3 | COc1ccc(CNc2nc(NCc3ccc(OC)cc3)c3ncn(C4CCCC4)c3n2)cc1 | 3.26 µM (active)
4 | O=C(N/N=C/c1ccc([N+](=O)[O-])o1)c1cn(-c2ccccc2)nc1-c1ccc(F)cc1 | 7.31 µM (active)
5 | COC(=O)c1ccc(CNC(=O)Cn2cc(C)c(=O)[nH]c2=O)cc1 | inactive
6 | CCOC(=O)C1CCCN(C(=O)c2ccc3c(c2)sc2nc(-c4ccc(CC)cc4)cn23)C1 (stereo not drawn) | 4.11 µM (active)
7 | CNc1nc(=O)n(C2CCCO2)cc1C (stereo not drawn) | inactive
8 | CC(=O)Nc1ccc(OC(=O)COc2ccc(Br)cc2)cc1 | inactive
9 | COc1ccc2nc(SCC(=O)Nc3c(C)cc(C)cc3C)[nH]c2c1 | inactive
10 | O=C(CCCN1C(=O)c2ccccc2C1=O)Oc1ccc(Cl)cc1 | inactive
11 | COc1ccccc1C(=O)Nc1ccnn1C1CCN(Cc2cnn(C)c2)CC1 | inactive
12 | CC(=O)c1ccc(N2CCN(C(=O)CCNC(=O)Cn3ccc4ccccc4c3=O)CC2)cc1 | inactive
13 | Cc1cccc(N(C)C(=O)c2cc3c(=O)[nH]c4ccc(C)cc4c3s2)c1 | 2.06 µM (active)
14 | Cc1ccc(NC(=O)CSc2sc3c(O)cc(=O)[nH]c3c2C#N)cc1C | inactive
15 | CN(C)S(=O)(=O)c1ccc(Cl)c(NC(=O)COC(=O)CC(NC(N)=O)c2ccc(Cl)cc2)c1 (stereo not drawn) | inactive
16 | C[C@@H](NC(=O)c1nc[nH]c1C(=O)N1CCN(C(=O)OC(C)(C)C)CC1)c1ccccc1 | inactive
17 | COc1ccc2c(c1)CCc1cnc(-n3ncc(C(=O)NCCN4CCOCC4)c3C)nc1-2 | inactive
18 | CCN(C(=O)CSc1nnc(-c2ccncc2)o1)c1ccccc1 | inactive
19 | CC(C)(C)C(=O)c1c(N)[nH]c(C(=O)c2ccccc2)c1-c1ccc(F)cc1 | inactive
20 | O=C(NNS(=O)(=O)c1ccc(F)cc1)c1ccc([N+](=O)[O-])cc1Cl | inactive
21 | O=C(COc1ccccc1)N1CCN=C1SCc1cccc(F)c1 | inactive
22 | COc1ccc2[nH]c3nc(SCC(=O)NC4CC4)nnc3c2c1 | inactive
23 | CCc1cccc(NC(=O)CCC(=O)O)c1 | inactive
24 | Cc1ccc(C)c(NC(=O)Cn2ccn(-c3ccc(F)cc3)c(=O)c2=O)c1 | inactive
25 | COc1ccc2cc(C(=O)O)n(CC(=O)c3ccccc3)c2c1 | inactive
26 | O=C(NCc1ccco1)/C(=C\c1cccc([N+](=O)[O-])c1)NC(=O)c1ccco1 | inactive

Row | Structure (SMILES) | Potency
27 | COc1ccc(/C=N/NC(=O)c2cccc(C(F)(F)F)c2)cc1 | inactive
28 | O=C1COc2c1ccc(O)c2O | inactive
29 | COc1ccc(Cn2c(=O)oc3ccccc32)cc1 | inactive
30 | COc1cccc(NC(=O)CCNS(=O)(=O)c2ccc3c(c2)oc(=O)n3C)c1 | inactive
31 | COC(C[C@H](O)CC(=O)[C@@H](C)OCc1ccccc1)OC | inactive
32 | CSCCC(NC(=O)c1ccccc1)C(=O)N1CCCCCCC1 (stereo not drawn) | inactive
33 | O=C(c1cc(=O)c2ccccc2o1)N1CCN(c2ccccc2)CC1 | inactive
34 | O=C1NC(=O)C(c2ccc(Cl)cc2)N1 (stereo not drawn) | inactive
35 | O=C(O)c1cc(S(=O)(=O)N(Cc2ccccc2)c2cccc(C(F)(F)F)c2)ccc1Cl | inactive
36 | O=C(COc1coc(CN2CCN(c3ccccc3)CC2)cc1=O)N1CCc2ccccc21 | inactive
37 | COc1ccc(Nc2cc(C(=O)NCCCN(C)c3ccccc3)c3ccccc3n2)c(OC)c1 | 13 µM (active)
38 | Cc1ccc(Nc2nc3ccccc3nc2-n2nc(C)cc2C)c(Cl)c1 | inactive
39 | Cc1ccc(NC(=O)CN(C)Cc2ccc(F)cc2)c([N+](=O)[O-])c1 | inactive
40 | O=CN1CCN(C(=O)c2ccc3c(c2)OCO3)CC1 | inactive
41 | Cc1ccc2oc(=O)c3cnn(CC(=O)N4CCN(c5ccccn5)CC4)c3c2c1 | inactive
42 | CCc1c(Nc2ccccc2C)nc(N)[nH]c1=O | inactive
43 | COc1ccccc1/C=N/Nc1nc(C)c(C(C)=O)s1 | inactive
44 | CCn1c2ccccc2c2cc(NC(=O)COC(=O)c3cc(S(=O)(=O)N4CCCCC4)ccc3Cl)ccc21 | inactive
45 | CC(C)CN(C(=O)CSc1ncnc2sccc12)C1CCS(=O)(=O)C1 (stereo not drawn) | inactive
46 | COc1cc(C(=O)OCCCN2CCOCC2)cc(OC)c1OC | inactive
47 | Cc1cccc(C)c1NC(=O)CN1CCN(c2ccc(F)cc2)CC1 | 14.6 µM (active)
48 | CCn1ccnc1CNC(=O)CC1C(=O)NCCN1CCCc1ccccc1 (stereo not drawn) | inactive
49 | CCOC(=O)N1CCN(C(=O)CN(c2ccc(C)c(C)c2)S(=O)(=O)c2ccccc2)CC1 | inactive
50 | C[N+]1(CC(=O)c2cccs2)CCOCC1 | inactive
51 | CC(Sc1ncnc2c1cnn2-c1ccccc1)C(=O)Nc1ccc(N2CCOCC2)cc1 (stereo not drawn) | inactive
52 | CCOc1ccccc1NC(=O)CCc1nnc2ccc(NCc3ccco3)nn12 | inactive

Row | Structure (SMILES) | Potency
53 | CN(C)c1ccc(/C=C/C(=O)c2ccc(C(C)(C)C)cc2)cc1[N+](=O)[O-] | 23.1 µM (active)
54 | Cc1ccc(Cn2c(CNC(=O)Cc3cccc(C)c3)nc3cccnc32)cc1 | 13 µM (active)
55 | Cc1ccc2c(c1)N(CC(=O)NCCCN1CCCCC1)C(=O)c1cccnc1O2 | inactive
56 | Cc1ccccc1-c1nc(SCC(=O)N(C)c2ccccc2)c2c(=O)n(C)c(=O)n(C)c2n1 | 20.6 µM (active)
57 | O=c1c2ccccc2nc2n1C1(CCCCC1)Cc1ccccc1-2 | 16.4 µM (active)
58 | COc1cccc(N2C(=O)CC(N3CCc4ccccc4C3)C2=O)c1 (stereo not drawn) | inactive
59 | Cn1nnnc1SCC(=O)Nc1nc2ccccc2s1 | inactive
60 | COCCN(C(=O)CSCc1ccc(C)cc1)c1c(N)n(CC(C)C)c(=O)[nH]c1=O | inactive
61 | Cc1cc(N2CCN(c3cccc(C(F)(F)F)c3)CC2)n2nc(-c3ccccc3)nc2n1 | inactive
62 | COCCn1c(C)cc(C(=O)COC(=O)CNC(=O)c2ccco2)c1C | inactive
63 | CCOC(=O)c1cnc(SCC(=O)Nc2ccccc2C(=O)OC)nc1N | 16.4 µM (active)
64 | Fc1ccc(CN2CCc3nc(Nc4ccccc4)ncc3C2)cc1F | 11.6 µM (active)
65 | COc1ccc(S(=O)(=O)N(CCCN2CCCC2=O)Cc2cc3c(C)ccc(C)c3[nH]c2=O)cc1 | inactive
66 | O=C(/C=C/c1ccc(F)cc1)Nc1cccc(S(=O)(=O)Nc2cccc(C(F)(F)F)c2)c1 | 14.6 µM (active)
67 | CCCSC(=S)NC1CCS(=O)(=O)C1 (stereo not drawn) | 16.4 µM (active)
68 | O=C(COC(=O)c1cccc(Cl)c1Cl)NC1CCCCCC1 | inactive
69 | COc1ccc(NC(=O)NC(C)c2c(-n3cccc3)sc(C)c2C)cc1OC (stereo not drawn) | 16.4 µM (active)
70 | COc1ccc(Nc2nnc(C)c3ccccc23)cc1 | inactive
71 | C/C(=N\NC(=O)c1cc(-c2ccc(O)cc2)nc2ccccc12)c1cccnc1 | 20.6 µM (active)
72 | Cn1c(=O)c2c(nc(SCC(=O)Nc3ccc(F)cc3)n2Cc2ccccc2)n(C)c1=O | 4.61 µM (active)
73 | COc1ccc(CNC(=O)[C@@H]2CC=C[C@@H]3CCN(C4CC4)C(=O)[C@@H]32)cc1 | inactive
74 | Cc1ccc(C(=O)NCC(=O)OCC(=O)NC2CCCCCCC2)cc1 | inactive
75 | O=C1NC(c2ccccc2)=NC1(Nc1ccccn1)C(F)(F)F (stereo not drawn) | inactive
76 | C/C(=N/OC(=O)c1ccc(Br)cc1)c1ccc(C)cc1 | inactive
77 | CC(C)(C)N(Cc1ccccc1)C(=O)c1ccncc1 | inactive
78 | CSc1ccc(CCNC(=O)c2cnn(-c3ccccc3)c2-n2cccc2)cc1 | 18.4 µM (active)

Row | Structure (SMILES) | Potency
79 | Cc1cc(Br)cn2c(Cc3ccccc3C(F)(F)F)c(-c3ccc(Cl)cc3)nc12 | inactive
80 | O=C(NC1(C(F)(F)F)NC(=O)N(C2CCCCC2)C1=O)c1ccco1 (stereo not drawn) | inactive
81 | COc1ccc(/C(=N\O)c2nccc3cc(OC)c(OC)cc23)cc1OC | inactive
82 | CC(Sc1nc(-c2ccccc2)cc(C(F)(F)F)n1)C(=O)Nc1ccc2c(c1)OCO2 (stereo not drawn) | inactive
83 | CC[C@]1(C(=O)OC)[C@H]2C(=O)N(C)C(=O)[C@H]2[C@H]2CN(C)C(=NCc3ccccc3)N21 | inactive
84 | C=CC(=O)c1ccc2ccccc2c1 | 2.91 µM (active)
85 | Cc1nc(Nc2ccccc2C)c2cnn(C)c2n1 | inactive
86 | CCOc1ccccc1NC(=O)CCS(=O)(=O)c1cccc2nsnc12 | inactive
87 | COc1ccc(C)cc1N(CC(=O)N1CCCC1)S(=O)(=O)c1ccccc1 | inactive
88 | O=C(NCc1cccnc1)c1cccnc1Sc1ccc(Cl)cc1 | inactive
89 | CCN(CC)S(=O)(=O)c1ccc(NC(=O)c2cnc(C)cn2)cc1 | inactive
90 | CCOC(=O)C1CCN(S(=O)(=O)c2cc(F)ccc2OC)CC1 | inactive
91 | CS(=O)(=O)c1ccc(C(=O)OCC(=O)NNC(=O)COc2ccc(Cl)cc2)cc1 | inactive
92 | Cc1ccc(CC2CC(=O)N(c3nc(C)cc(C)n3)C2=O)cc1 (stereo not drawn) | inactive
93 | CCOC(=O)N1CCN(C(=O)COC(=O)c2cccc(S(C)(=O)=O)c2)CC1 | inactive
94 | CCCn1c(C)cc(/C=C(\C#N)C(=O)OCC(=O)N(C)c2c(N)n(Cc3ccccc3)c(=O)[nH]c2=O)c1C | inactive
95 | Cc1ccc(C(C)NC(=O)Cn2nc(C)c([N+](=O)[O-])c2C)cc1 (stereo not drawn) | inactive
96 | CCOc1ccccc1C(=O)NC1(C(F)(F)F)C(=O)Nc2c1c(=O)[nH]c(=O)n2-c1ccc(F)cc1 (stereo not drawn) | inactive
97 | CN1C(=O)c2[nH]nc(-c3ccc(F)cc3)c2C1c1ccccn1 (stereo not drawn) | inactive
98 | CCCCn1c(N)c(N(CCC(C)C)C(=O)c2ccc([N+](=O)[O-])o2)c(=O)[nH]c1=O | inactive
99 | CN(Cc1ccco1)c1cc(-c2ccccc2C(F)(F)F)ncn1 | inactive
100 | COC(=O)C[C@H]1C[C@@H]2c3cc(NC(=O)Nc4ccccc4)ccc3O[C@@H]2[C@@H](CO)O1 | inactive
101 | COc1ccc(-n2c(=O)c3ccccc3n(Cc3ccccc3Cl)c2=O)cc1 | inactive
102 | Cc1ccccc1-n1c(SCC(=O)Nc2cccc3ccccc23)nc(O)cc1=O | inactive
103 | CCS(=O)(=O)N1CCCC(C(=O)NCc2ccc(C)cc2)C1 (stereo not drawn) | inactive
